# Results filed as inconclusive are left out. Unmarked numbers belong to inactive results. Active and inactive are the calls of the source. Calls follow the shape of the full dose curve; tested in HEK293 reporter line.
# Assay: qHTS for Inhibitors of the Functional Ribonucleoprotein Complex (vRNP) of Lassa (LASV) Arenavirus: LASV Primary Screen - GLuc reporter signal (AID 1347082); also: nearly all actives have a fitted effect of over 60% in size
# Conditions: LASV minigenome vRNP, Gaussia luciferase reporter; series mostly up to 57.5 µM; activity change, negative = inhibition: at the top concentration
# % is scaled to controls: 0 for no effect and ±100 for the full control effect.
Compound,Potency,"activity change, negative = inhibition [%]"
Nc1cc(=O)[nH]c(N)n1,inactive,–
CCNC(=O)/C=C/c1cccc(Br)c1,–,6.28
C=CCN1C[C@H](C(=O)N(CCCN(C)C)C(=O)NCC)C[C@@H]2c3cccc4[nH]cc(c34)C[C@H]21,–,-0.063
CC(C)(C)c1ccc(O)cc1,–,5.9
O=C(O)/C=C(\CC(=O)O)C(=O)O,–,-1.37
CN1CCN(c2c(F)cc3c(=O)c(C(=O)O)cn4c3c2SCC4)CC1,–,3.73
CC(C)NCC(O)c1cc(O)cc(O)c1 (stereo unspecified),inactive,–
Cc1ccc(S(=O)(=O)NC(=O)NC2CCCCCCC2)cc1,–,9.11
CC(=O)Nc1ccc(OCC(O)CNC(C)C)cc1 (stereo unspecified),–,4.46
C#C[C@]1(O)CC[C@H]2[C@@H]3CCc4cc(OC5CCCC5)ccc4[C@H]3CC[C@@]21C,–,-1.52
NS(=O)(=O)c1cc(C(=O)O)cc(N2CCCC2)c1Oc1ccccc1,–,-5.54
Cc1cnc(NS(=O)(=O)c2ccc(N)cc2)nc1,–,-4.77
COCCOCC(OC)OC,–,-4.18
CC(C)=CCC/C(C)=C/CO,–,-0.473
O=C(O)c1cc(=O)c2c(OCC(O)COc3cccc4oc(C(=O)O)cc(=O)c34)cccc2o1,inactive,–
NS(=O)(=O)c1ccc(NC(=O)CCC(=O)O)cc1,–,-3.4
Nc1ccc(C(=O)OCC(O)CO)cc1 (stereo unspecified),–,2.06
Cc1cc(-n2nc3ccc(Cl)cc3n2)c(O)c(C(C)(C)C)c1,–,13.7
CN=C(N)NC(=O)Nc1c(C)cccc1C,–,-3.97
COc1c(N2C[C@@H]3CCCN[C@@H]3C2)c(F)cc2c(=O)c(C(=O)O)cn(C3CC3)c12,–,2.49
CC(O)C(=O)O (stereo unspecified),–,6.93
CCN1CCC[C@H]1CNC(=O)c1c(O)c(Cl)cc(Cl)c1OC,inactive,–

# Assay: qHTS for Inhibitors of the Functional Ribonucleoprotein Complex (vRNP) of Lassa (LASV) Arenavirus: Viability assay - alamar blue signal for LASV Primary Screen (AID 1347083); also: nearly all actives have a fitted effect of over 80% in size
# Conditions: cell viability, alamar blue fluorescence (LASV minigenome counter-screen); series mostly up to 57.5 µM; activity change, negative = reduced viability: at the top concentration
Compound,"activity change, negative = reduced viability",Potency
Cn1c(=O)c2c(ncn2CC(=O)O)n(C)c1=O,-2.4%,–
CC1(C)O[C@@H]2C[C@H]3[C@@H]4CCC5=CC(=O)C=C[C@]5(C)[C@@H]4[C@@H](O)C[C@]3(C)[C@]2(C(=O)CO)O1,6%,–
NC(=O)n1c(O)c(C(=O)c2cccs2)c2cc(Cl)ccc21,-3.04%,–
Cc1scc2c1N(C(=O)CN1CCN(C)CC1)c1ccccc1NC2=O,–,inactive
O=P(O)(O)C(O)(Cn1ccnc1)P(=O)(O)O,5.51% [at 24.7 µM],–
Cc1ccc2ccc(Cl)cc2n1,7.16%,–
CCC(=O)c1c(O)cc(O)cc1O,32.9%,–
CC(=O)OCC(=O)[C@@]1(O)[C@H](C)C[C@H]2[C@@H]3CCC4=CC(=O)C=C[C@]4(C)[C@@]3(F)[C@@H](O)C[C@@]21C,6.23%,–
CC(=O)c1ccc(O)c(C(N)=O)c1,-0.103%,–
CCOC(=O)C1=C(C)NC(C)=C(C(=O)OC)C1c1cccc([N+](=O)[O-])c1 (stereo unspecified),–,inactive
COc1ccc(-c2cc(=O)c3c(O)cc(O[C@@H]4O[C@H](CO[C@@H]5O[C@@H](C)[C@H](O)[C@@H](O)[C@H]5O)[C@@H](O)[C@H](O)[C@H]4O)cc3o2)cc1O,4.23%,–
NC(Cc1ccc(Cl)cc1)C(=O)O (stereo unspecified),–,inactive
Cc1cc(=O)oc2cc(O[C@@H]3SC[C@@H](O)[C@H](O)[C@H]3O)ccc12,2.88%,–
CS(=O)(=O)c1ccc([C@@H](O)[C@@H](CF)NC(=O)C(Cl)Cl)cc1,-2.99%,–
CC(C)COC(=O)c1ccc(N)cc1,-6.81%,–
CCN(CC)C(C)CN1c2ccccc2Sc2ccccc21 (stereo unspecified),–,inactive
CCOc1ncc(F)c(=O)[nH]1,-0.501%,–
Nc1cc(=O)[nH]c(N)n1,–,inactive
CCNC(=O)/C=C/c1cccc(Br)c1,-5.16%,–
C=CCN1C[C@H](C(=O)N(CCCN(C)C)C(=O)NCC)C[C@@H]2c3cccc4[nH]cc(c34)C[C@H]21,2.17%,–

Compound,"activity change, negative = reduced viability",Potency
CC(C)(C)c1ccc(O)cc1,-1.42%,–
O=C(O)/C=C(\CC(=O)O)C(=O)O,4.56%,–
CN1CCN(c2c(F)cc3c(=O)c(C(=O)O)cn4c3c2SCC4)CC1,12.4%,–
CC(C)NCC(O)c1cc(O)cc(O)c1 (stereo unspecified),–,inactive
Cc1ccc(S(=O)(=O)NC(=O)NC2CCCCCCC2)cc1,2.62%,–
CC(=O)Nc1ccc(OCC(O)CNC(C)C)cc1 (stereo unspecified),7.8%,–
C#C[C@]1(O)CC[C@H]2[C@@H]3CCc4cc(OC5CCCC5)ccc4[C@H]3CC[C@@]21C,-2.85%,–
NS(=O)(=O)c1cc(C(=O)O)cc(N2CCCC2)c1Oc1ccccc1,5.67%,–
Cc1cnc(NS(=O)(=O)c2ccc(N)cc2)nc1,-27.6%,–
COCCOCC(OC)OC,-10.2%,–
CC(C)=CCC/C(C)=C/CO,8.14%,–
O=C(O)c1cc(=O)c2c(OCC(O)COc3cccc4oc(C(=O)O)cc(=O)c34)cccc2o1,–,inactive
NS(=O)(=O)c1ccc(NC(=O)CCC(=O)O)cc1,-0.462%,–
Nc1ccc(C(=O)OCC(O)CO)cc1 (stereo unspecified),-0.301%,–
Cc1cc(-n2nc3ccc(Cl)cc3n2)c(O)c(C(C)(C)C)c1,-5.14%,–
CN=C(N)NC(=O)Nc1c(C)cccc1C,0.457%,–
COc1c(N2C[C@@H]3CCCN[C@@H]3C2)c(F)cc2c(=O)c(C(=O)O)cn(C3CC3)c12,-17.3%,–
CC(O)C(=O)O (stereo unspecified),2.18%,–
CCN1CCC[C@H]1CNC(=O)c1c(O)c(Cl)cc(Cl)c1OC,–,inactive

# From PubChem BioAssay (NCATS)
